# Screens (PubChem BioAssay)
# Most compounds without a hit are left out; they make up all but 27% or so of the library.
# CYP2C19 activ: increases human CYP2C19 enzyme activity. P33261. recombinant CYP2C19, luciferin-H EGE luminescence; stronger effect = higher value; 0 = fully inhibited enzyme, 1 = untreated enzyme. activation factor at 5 µM. 96,000 tested, under 10 active;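 active = activation factor of at least 2 at 5 µM in the primary screen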
# Target sequence (P33261 whole entry, looked up): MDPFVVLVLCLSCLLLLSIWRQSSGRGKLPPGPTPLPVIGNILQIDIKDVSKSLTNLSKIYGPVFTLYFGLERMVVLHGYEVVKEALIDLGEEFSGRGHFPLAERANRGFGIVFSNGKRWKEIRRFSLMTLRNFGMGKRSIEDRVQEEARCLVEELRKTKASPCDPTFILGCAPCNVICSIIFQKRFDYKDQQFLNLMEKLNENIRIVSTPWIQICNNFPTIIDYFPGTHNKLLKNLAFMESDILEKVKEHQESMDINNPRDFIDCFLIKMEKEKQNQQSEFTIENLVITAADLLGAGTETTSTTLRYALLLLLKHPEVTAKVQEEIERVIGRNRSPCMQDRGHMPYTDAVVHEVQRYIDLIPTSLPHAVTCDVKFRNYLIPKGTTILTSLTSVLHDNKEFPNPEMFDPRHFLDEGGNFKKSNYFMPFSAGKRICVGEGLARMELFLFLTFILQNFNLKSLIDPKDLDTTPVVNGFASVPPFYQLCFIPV
# CYP2C9 inhib: human CYP2C9 inhibition; P11712; CYP2C9 Supersomes, luciferin-H conversion, luminescence; inhibition, % at 5 µM; 96,000 compounds, 20% hits;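 active = blocking of liver enzyme CYP2C9 beyond about 50% at 5 µM, limit read from the data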
# sEH inh: soluble epoxide hydrolase (human) inhibition. P34913. recombinant human sEH enzymatic activity assay. inhibition, % at 2 µM. 91,000 compounds, 0.34% hits. AID 707; in the data active = inhibition above about 80%
# sEH activator: activators of human soluble epoxide hydrolase. P34913. purified human sEH enzymatic activity, activator screen. activation, % at 2 µM. 91,000 compounds, 0.04% hits; in the data active = activation above about 37%
# CYP2C19 inhib: human CYP2C19 inhibition | P33261 | CYP2C19 Supersomes, luciferin-H EGE luminescence, 30 min | inhibition, % at 5 µM | 96,000 compounds, 21% hits;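 active = CYP2C19 inhibition above a set limit at 5 µM in the primary screen, cut at about 50% in these data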
# CYP2C9 act: CYP2C9 (human) activation; P11712; activation factor at 5 µM; recombinant CYP2C9, luciferin-H conversion, luminescence; stronger effect = higher value; factor 1 = untreated enzyme, 0 = blocked; 96,000 compounds, 1.4% hits;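 active = activation factor of 2 or more for CYP2C9 at a 5 µM dose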
# Numbers stand for hits; . = inactive; / = not tested or not shown.
SMILES,CYP2C19 activ,CYP2C9 inhib,sEH inh,sEH activator,CYP2C19 inhib,CYP2C9 act
Cc1ccc(S(=O)(=O)Nc2c(C)nn(C)c2C)cc1,.,.,.,.,79.4,.
CCN=C1SC(C(=O)Nc2ccccc2)CC(=O)N1CC (stereo unspecified),.,.,.,.,.,.
COC(=O)c1c(-c2cccs2)csc1NC(=O)CN1CCOCC1,.,96,.,.,94,.
Cc1cc(=O)oc2cc(OC(C)C)ccc12,.,.,/,/,.,.
CN(C)NC1CCS(=O)(=O)C1 (stereo unspecified),.,.,.,.,.,.
O=C(CSc1nc2ccccc2c(=O)n1-c1ccc(F)cc1)NCc1ccco1,.,.,.,.,.,.
Cc1c(/C=N/n2cnnc2)c2ccccc2n1C,.,.,.,.,76.6,.
COc1ccc(-c2ccc(C#N)c(OC(=O)c3c(Cl)cccc3Cl)n2)cc1,.,.,.,.,.,.
CCCn1nnnc1SCC(=O)c1ccc2c(c1)OCCO2,.,.,.,.,65,.
COc1ccc(S(=O)(=O)N2CCN(C(=O)COc3ccc4c(C)cc(=O)oc4c3)CC2)cc1,.,.,.,.,.,.
CN(C)/C=C(/C(=O)c1ccc(Cl)cc1Cl)S(=O)(=O)c1ccc(Cl)cc1,.,95,.,.,80,.
Cn1c(N2CCN(C(=O)C34CC5CC(CC(C5)C3)C4)CC2)nc2ccccc21,.,.,/,/,.,.
Cc1nc2ccccc2c(=O)n1NCc1cc(Br)cs1,.,.,/,/,.,.
COc1ccc(C2C3=C(CC(C)(C)CC3=O)Oc3ncn(CCO)c(=N)c32)cc1OC (stereo unspecified),.,.,.,.,.,.
Cc1cc2oc(C(=O)N(Cc3ccccc3)C3CCS(=O)(=O)C3)cc(=O)c2cc1Cl (stereo unspecified),.,80,.,.,62,.
COC(=O)C1=NN(c2ccccc2)C2(S1)S/C(=C\c1ccccc1)C(=O)N2c1ccccc1 (stereo unspecified),.,54,.,.,88,.
COc1cc(/C=N/NC(=O)CCc2c(C)n[nH]c2C)ccc1O,.,.,.,.,.,.
N#CCCN1CCN(Cn2c3ccccc3c3ccccc32)CC1,.,.,/,/,.,.
Cc1ccc(C2CC(=O)Nc3cc4c(cc32)OCCO4)s1 (stereo unspecified),.,.,.,.,.,.
c1ccc2c(SCc3cn4cccnc4n3)ncnc2c1,.,.,.,.,54.0,.
Cc1nn(-c2ccccc2)c(C)c1/C=N/NC(=O)c1cc(C(C)(C)C)[nH]n1,.,58,.,.,.,.
Nc1ccc(S(=O)(=O)N2CCCc3ccccc32)cc1,.,.,.,.,74,3.7
NC(=O)c1ccsc1NC(=O)C1CCCCC1,.,.,.,.,63,.
CN(C)S(=O)(=O)c1ccc(N2CCCC2)c(C(=O)Nc2ccc(N3CCOCC3)cc2)c1,.,.,.,.,.,.
N#CCCN(C(=O)Nc1ccccc1)c1ccccc1,.,.,.,.,60,.
SMILES,CYP2C19 activ,CYP2C9 inhib,sEH inh,sEH activator,CYP2C19 inhib,CYP2C9 act
COc1ccccc1-c1cc(C(=O)NCc2ccc(Cl)cc2)no1,.,.,.,.,.,3.2
Cc1ccc(C)c(-c2nn(-c3cc(N4CCN(CCO)CC4)ccc3[N+](=O)[O-])c(=O)c3ccccc23)c1,.,.,.,.,.,.
COc1ccc(OC)c(NC(=O)Cn2cc(C(=O)c3ccco3)c3ccccc32)c1,.,97.6,.,.,95.8,.
Cn1c(C(=O)OCC(=O)NCCc2ccccc2)cc2sccc21,.,69.4,.,.,.,.
Cc1ccc(-c2nn(C)c(=O)c3ccccc23)cc1CNC(=O)Cn1nc(-c2ccccc2)c2ccccc2c1=O,.,.,.,.,.,.
COC(=O)c1cc(Br)c(=O)n(CCc2ccc(F)cc2)c1,.,56,.,.,94,.
O=C(NCC(c1cccnc1)N1CCN(c2ccccc2)CC1)c1ccc2c(c1)OCO2 (stereo unspecified),.,76,.,.,59,.
CCCc1[nH]n(-c2nc3ccccc3s2)c(=O)c1C=NCC(C)C,.,51,.,.,.,.
CN(C)CCNCc1ccccc1OC1CCCC1,.,.,.,.,.,.
CC(=O)C1=C(O)C(=O)N(c2nnn(C)n2)C1c1cccs1 (stereo unspecified),.,.,.,.,.,.
CCc1c(C(=O)NNC(=S)NCC(C)C)csc1C,.,.,.,.,.,.
O=C1OCC2=C1C(c1ccc(F)cc1)Sc1ccccc1N2 (stereo unspecified),.,75,.,.,77,.
CCOc1ccc2[nH]c(=O)c(C(c3nnnn3C3CCCCC3)N3CCN(CC)CC3)cc2c1 (stereo unspecified),.,.,/,/,.,.
CCOC(=O)c1c(C)[nH]c(C)c1C(=O)COC(=O)CCOc1ccccc1OC,.,83.3,.,.,77.0,.
CSCCC(NC(=O)OC(C)(C)C)C(=O)NC(CC(C)C)C(N)=O (stereo unspecified),.,.,.,.,.,.
CC(=O)CSc1nnc(-c2ccc(S(=O)(=O)N3CCC(C)CC3)cc2)o1,/,/,.,.,/,/
Cc1cc(=O)n2[nH]c(-c3ccc(Cl)cc3)cc2n1,.,.,.,.,75,.
COc1cc(C(C#N)N2CCOCC2)ccc1O (stereo unspecified),.,.,.,.,.,.
Cc1cccc(C)c1NC(=O)CSc1nnc(-c2ccco2)c(-c2ccco2)n1,.,.,.,.,.,.
CCn1cnc2cc(NCc3ccc(OC)cc3)ccc21,.,.,.,.,73,.
N#CC(c1nc2ccccc2nc1N1CCCC1)S(=O)(=O)c1cccs1 (stereo unspecified),.,74.8,.,.,.,.
CCOC(=O)c1c(C)[nH]c(C(C)=O)c1C,.,56.1,.,.,50.8,.
CC1(C)CC(=O)C2=C(C1)Nc1ccccc1NC2c1cccnc1 (stereo unspecified),.,.,/,/,.,.
N=C1/C(=C/c2cccs2)C(=O)N=C2SN=C(SCc3ccccc3)N12,.,93,.,.,.,.
Cc1ccc(S(=O)(=O)N2CCSC2)cc1C,.,.,.,.,.,2.3
SMILES,CYP2C19 activ,CYP2C9 inhib,sEH inh,sEH activator,CYP2C19 inhib,CYP2C9 act
CCOC(=O)/C=C(\C)Nc1cc(C)nn1-c1ccccc1,.,.,/,/,.,.
COc1cccc(C(=O)CN2C3=NCCCN3c3ccccc32)c1,.,.,.,.,.,.
Cn1cccc1Cc1nnc(SCC(=O)Nc2cccc(F)c2)n1-c1ccc(F)cc1,.,.,/,/,.,.
CC1(C)Cc2c(ccc3ccccc23)C(NNC(=O)c2cccnc2)=N1,.,.,.,.,.,.
CC(=O)/C=N/Nc1ccccc1,.,60.1,.,.,.,.
Cc1noc(NS(=O)(=O)c2ccc(N/C=C/C(=O)c3ccncc3)cc2)c1C,.,51,.,.,.,.
CCOC(=O)N1CCN(C(=O)COc2ccc(Cl)cc2)CC1,.,.,.,.,.,.
COc1ccccc1CNC(=O)COC(=O)c1cnccn1,.,.,.,.,67.2,.
Cn1ccnc1C(=O)c1cc(=O)c2ccccc2o1,.,.,.,.,.,.
CCCCN(C)CCNC(=O)Cn1c(=O)sc2ccccc21,.,.,.,.,.,.
CC(=O)N(CCCN1CCOCC1)Cc1ccncc1,.,.,.,.,.,.
N#C/C(=C\c1ccc(N2CCOCC2)o1)c1nc2ccccc2[nH]1,.,.,.,.,.,.
O=C(C(Cc1ccccc1)n1cccc1)N1CCN(c2ncccn2)CC1 (stereo unspecified),.,69,.,.,.,.
